High-throughput results from PubChem.
Sampled rows, rich in hits. Any-hit rate of the full collection: about 2.4%.
CHRM1 PAM – human M1 muscarinic receptor positive allosteric modulators, primary screen, CHO-K1 cells, Fluo-8 calcium fluorescence, 1536-well. activation, % at 3 µM. AID 588819, 2011. Muscarinic acetylcholine receptor M1 (Homo sapiens), P11229. CHO-K1 hM1, ACh EC20; 0% = ACh EC20, 100% = maximal ACh. 360,000 compounds, 0.088% hits; in the data active = activation above about 19%, passing the limit was not always enough
Target sequence (P11229 whole entry, looked up): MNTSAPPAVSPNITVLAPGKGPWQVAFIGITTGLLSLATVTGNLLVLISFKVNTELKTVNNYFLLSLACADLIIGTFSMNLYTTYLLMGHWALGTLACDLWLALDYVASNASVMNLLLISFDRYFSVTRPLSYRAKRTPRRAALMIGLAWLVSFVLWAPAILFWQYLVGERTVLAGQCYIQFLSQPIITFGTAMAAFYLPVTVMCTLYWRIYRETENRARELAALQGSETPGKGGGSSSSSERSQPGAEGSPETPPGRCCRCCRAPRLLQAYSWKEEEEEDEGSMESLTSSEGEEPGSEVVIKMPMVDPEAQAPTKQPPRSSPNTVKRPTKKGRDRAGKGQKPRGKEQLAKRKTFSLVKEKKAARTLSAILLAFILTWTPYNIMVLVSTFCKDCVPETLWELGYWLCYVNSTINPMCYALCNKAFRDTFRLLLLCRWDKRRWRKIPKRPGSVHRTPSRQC
M1 ag parental – counter-screen for M1 agonists: effect in parental CHO-K1 cells. 360,000 compounds, 0.48% hits. Fluo-8 calcium fluorescence; scaled to maximal ATP response, vehicle zero. activation, % at 3 µM; in the data active = activation above about 15%;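 also: untransfected CHO-K1 host cells lacking M1 receptor as counterscreen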
M1 ag – human M1 muscarinic receptor agonists, primary screen, Fluo-8 calcium fluorescence, CHO-K1 cells, HTS; CHO-K1 hM1, agonist mode; 0% DMSO, 100% acetylcholine EC100; activation, % at 3 µM; 360,000 compounds, 0.33% hits; AID 588814, 2011;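 active = activation above the run's mean compound activation plus 3 SD, cut at about 16% in these data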;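 also: peak over basal fluorescence ratio within a 140 s kinetic read after compound addition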
CHRM1 antagonist – human M1 muscarinic receptor antagonists, primary screen, CHO-K1 cells, Fluo-8 calcium fluorescence, 1536-well. AID 588852, 2011. 360,000 compounds, 1.3% hits. inhibition, % at 3 µM. CHO-K1 hM1, ACh EC80 antagonist. Muscarinic acetylcholine receptor M1 (Homo sapiens), P11229;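 active = percent inhibition above its own plate's cutoff, namely the mean of that plate's compound wells plus 3 SD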;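 also: peak over basal fluorescence ratio during 140 s after agonist addition; 0% = ACh EC80 plus DMSO and 100% = DMSO alone without agonist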
CHO-K1 Ca PAM – nonselective calcium activators in parental CHO-K1 cells, primary screen, counter-screen for M1 PAM project, cell-based, Fluo-8 calcium fluorescence, full deck, 1536-well; ATP EC20; 0% at ATP EC20, 100% at ATP max; activation, % at 3 µM; 360,000 compounds, 0.02% hits; AID 602247, 2012;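 active = activation above the run cutoff, the mean activation of all test compounds plus 3 SD, cut at about 40% in these data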;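 also: peak over basal fluorescence ratio in a 140 s read after ATP addition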
CHO-K1 Ca antag – M1 antagonist counterscreen hit in parental CHO-K1 cells; AID 602250; 360,000 compounds, 0.6% hits; ATP-induced calcium, Fluo-8 fluorescence; inhibition, % at 3 µM;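 active = inhibition above a per-plate cutoff, the plate's mean sample inhibition plus 3 SD, cut at about 24% in these data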;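 also: 0% = DMSO plus EC80 ATP and 100% = DMSO alone without ATP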
* hit, by the source's call.

Results for O=S1(=O)CC(N2CCC(Cc3ccccc3)CC2)CN1C1CCCC1 (configuration not stated) ?
CHRM1 PAM: -2; M1 ag parental: 4; M1 ag: -4; CHRM1 antagonist: 1; CHO-K1 Ca PAM: 10; CHO-K1 Ca antag: -3

How did CCOC(=O)Nc1ccc2c(c1)N(C(=O)N1CCN(C)CC1)c1ccccc1S2 do in these assays?
CHRM1 PAM: -23; M1 ag parental: 0; M1 ag: -5; CHRM1 antagonist: 97*; CHO-K1 Ca PAM: 13; CHO-K1 Ca antag: -1

What do the screens show for `O=C(c1ccc(NC2=NC3CS(=O)(=O)CC3S2)cc1)N(CCO)Cc1ccccc1` (configuration not stated)?
CHRM1 PAM: 3; M1 ag parental: 0; M1 ag: 0; CHRM1 antagonist: -10; CHO-K1 Ca PAM: -2; CHO-K1 Ca antag: 36*

What do the screens show for `CCOC(=O)[C@]12CCCC=C1N(Cc1ccc(Cl)cc1Cl)C(=O)[C@H](CC(=O)N1CCSCC1)C2`?
M1 ag parental: 2; CHO-K1 Ca PAM: 23; CHO-K1 Ca antag: -18

How did Cc1cc[n+](CC(=O)c2ccc(NC(=O)c3ccccc3)cc2)cc1 do in these assays?
CHRM1 PAM: -12; M1 ag parental: 0; M1 ag: -6; CHRM1 antagonist: 32*; CHO-K1 Ca PAM: -11; CHO-K1 Ca antag: 7

Results for COc1cc(CNCc2ccccn2)ccc1OCc1ccc(Cl)cc1Cl ?
CHRM1 PAM: -6; M1 ag parental: 0; M1 ag: -5; CHRM1 antagonist: 22; CHO-K1 Ca PAM: 3; CHO-K1 Ca antag: 25*

How did Cc1ccc(OCCn2c(=O)sc3ccccc32)cc1 do in these assays?
CHRM1 PAM: -5; M1 ag parental: 0; M1 ag: -7; CHRM1 antagonist: -10; CHO-K1 Ca PAM: 11; CHO-K1 Ca antag: -4

Results for NC(=O)c1nsc(C(=O)N(CC(=O)NC2CCCCC2)Cc2ccc(F)cc2)c1N ?
CHRM1 PAM: 8; M1 ag parental: 0; M1 ag: -2; CHRM1 antagonist: -5; CHO-K1 Ca PAM: 21; CHO-K1 Ca antag: -14

How did CC[N+](C)(CC)CCOC(=O)C1c2ccccc2Oc2ccccc21 do in these assays?
CHRM1 PAM: -25; M1 ag parental: 0; M1 ag: -7; CHRM1 antagonist: 97*; CHO-K1 Ca PAM: 10; CHO-K1 Ca antag: -6

How did Cc1c(N=CN2CCOCC2)c(=O)n(C)c(=O)n1C do in these assays?
CHRM1 PAM: 6; M1 ag parental: 17*; M1 ag: 0; CHRM1 antagonist: -7; CHO-K1 Ca PAM: 3; CHO-K1 Ca antag: 1

Results for CSc1ccc(CN2CCC(Cc3ccccc3)CC2)cc1 ?
CHRM1 PAM: -29; M1 ag parental: 2; M1 ag: -9; CHRM1 antagonist: 50*; CHO-K1 Ca PAM: 24; CHO-K1 Ca antag: -7

Results for N#CCSc1nnc(-c2sc3ccccc3c2Cl)o1 ?
CHRM1 PAM: 5; M1 ag parental: 2; M1 ag: -6; CHRM1 antagonist: -10; CHO-K1 Ca PAM: 25; CHO-K1 Ca antag: -9

Results for COc1cccc(-c2nc3ccccc3s2)c1O ?
CHRM1 PAM: 12; M1 ag parental: 15*; M1 ag: -9; CHRM1 antagonist: 2; CHO-K1 Ca PAM: 18; CHO-K1 Ca antag: 1

What do the screens show for `COc1ccc(S(=O)(=O)NCC(=O)N(CC(=O)NCc2ccco2)Cc2ccc(F)cc2)cc1`?
CHRM1 PAM: 3; M1 ag parental: 1; M1 ag: -4; CHRM1 antagonist: -3; CHO-K1 Ca PAM: -10; CHO-K1 Ca antag: -4

Results for Cc1c(C)n(CCO)c2ncnc(Nc3ccc(F)cc3)c12 ?
CHRM1 PAM: 3; M1 ag parental: 2; M1 ag: -3; CHRM1 antagonist: 43*; CHO-K1 Ca PAM: 9; CHO-K1 Ca antag: -9

Results for O=C1N[C@@H](c2ccccc2)COC(=O)[C@@H](Cc2ccc(F)cc2)CC/C=C/C[C@H]1CC(=O)N(CCO)Cc1ccccc1 ?
CHRM1 PAM: -10; M1 ag parental: 7; M1 ag: 2; CHRM1 antagonist: 28*; CHO-K1 Ca PAM: -3; CHO-K1 Ca antag: 11

Results for Cc1cc(C)nc(/N=C(\N)Nc2ccc(CC(=O)OC(C)C)cc2)n1 ?
CHRM1 PAM: -30; M1 ag parental: 37*; M1 ag: 15; CHRM1 antagonist: 59*; CHO-K1 Ca PAM: -31; CHO-K1 Ca antag: 45*

How did CCCC/C(O)=C1\C(=O)CCCC1=NCCc1c(C)[nH]c2ccc(OC)cc12 do in these assays?
CHRM1 PAM: 3; M1 ag parental: 2; M1 ag: -1; CHRM1 antagonist: -10; CHO-K1 Ca PAM: 18; CHO-K1 Ca antag: -7

How did O=C1CCCN1c1ccc(S(=O)(=O)N2CCCCC2)cc1 do in these assays?
CHRM1 PAM: 0; M1 ag parental: 3; M1 ag: -11; CHRM1 antagonist: -6; CHO-K1 Ca PAM: 9; CHO-K1 Ca antag: -7

How did CCC(C#CCN1CCCCC1)(CC)OCCC#N do in these assays?
CHRM1 PAM: -22; M1 ag parental: 0; M1 ag: -6; CHRM1 antagonist: 63*; CHO-K1 Ca PAM: 15; CHO-K1 Ca antag: -15

How did Cc1ccc(CNC(=O)C2(C)CCN2C(=O)Cc2ccc(C(C)(C)C)cc2)cc1 (configuration not stated) do in these assays?
CHRM1 PAM: 12; M1 ag parental: 0; M1 ag: -1; CHRM1 antagonist: -19; CHO-K1 Ca PAM: 21; CHO-K1 Ca antag: -15

Results for CCSc1nnc(-c2ccncc2)o1 ?
CHRM1 PAM: 5; M1 ag parental: 0; M1 ag: -3; CHRM1 antagonist: -6; CHO-K1 Ca PAM: 8; CHO-K1 Ca antag: -4

Results for CCOC(=O)C1CCCN(Cc2cn[nH]c2-c2ccc(F)cc2F)C1 (configuration not stated) ?
CHRM1 PAM: 4; M1 ag parental: 18*; M1 ag: 8; CHRM1 antagonist: -1; CHO-K1 Ca PAM: 8; CHO-K1 Ca antag: 4
